# From ChEMBL document CHEMBL1857833, “Screening and optimization of specific chemical series against human African Trypanosomiasis (HAT)”
# In all, about 4,400 compounds went through this assay and about 390 (8.9%) showed an effect of 50% or more. For the sample, strong results were picked, then their nearest neighbours and some compounds at random.
# Test system: Trypanosoma brucei
# Experiment: DNDI: Inhibition of Human African Trypanosomiasis, SBRI 427, in vitro at 2 ug.mL-1
# Type: functional
row,SMILES,% inhibition [%]
1,CSc1ccccc1Oc1ncccc1/C(=N/O)N1CCCCC1,8
2,Cc1cc(C)cc(CN/C(=N\O)c2ccc(C)nc2Oc2cc(Cl)ccc2Cl)c1,64
3,Cc1ccc(-c2nc(CNC[C@@H]3CC[C@H]4C[C@@H]3C4(C)C)co2)cc1,99
4,C=CCN1CCN(/C(=N\O)c2ccnc(Oc3ccc(C)c4c3CCC4)c2)CC1,22
5,Cc1cc(C)n(/C(=N\O)c2ccnc(Oc3cc(Cl)ccc3Cl)c2)n1,16
6,COc1ccc(Oc2ncccc2/C(=N/O)N(C)C2CCCCC2)cc1,-15
7,COc1ccc(Oc2ncccc2/C(=N/O)NCc2cccs2)cc1,37
8,CCCCCCC(C)NCc1coc(-c2ccc(O)cc2)n1 (stereo not given),52
9,Cc1cc(C)cc(CN/C(=N\O)c2ccc(C)nc2Oc2cc(C)cc(C)c2)c1,41
10,COC[C@H]1CCCN1Cc1coc(-c2ccc(C)cc2)n1,-9
11,CCCN(CC1CC1)/C(=N\O)c1ccc(C)nc1Oc1cccc2cnccc12,23
12,Fc1cccc(-c2nc(CN(Cc3ccccn3)Cc3ccccn3)co2)c1,4
13,CN(CCc1ccccc1)Cc1coc(-c2ccccc2Cl)n1,17
14,Cc1ccc(/C(=N/O)N2CCC3CCCCC3C2)c(Oc2cccc(F)c2)n1 (stereo not given),16
15,Cc1ccccc1-c1nc(CNC[C@@H]2CCCO2)co1,-1
16,Cc1cc(N/C(=N\O)c2ccc(C)nc2Oc2ccc3oc4ccccc4c3c2)on1,20
17,COc1ccc(CNCc2coc(-c3cccs3)n2)cc1OC,-8
18,Cc1ccc2cccc(Oc3ccc(/C(=N/O)Nc4ccc(C(C)C)cc4)cn3)c2n1,8
19,C=COCCCNCc1coc(-c2ccc(C)cc2)n1,-5
20,COc1ccc(N(C)Cc2coc(-c3ccc(C(F)(F)F)cc3)n2)cc1,2
21,Cc1cccc(Oc2nc(C)ccc2/C(=N/O)N2CCSCC2)c1,1
22,Cc1ccc([C@@H](C)NCc2coc(-c3ccc(Cl)cc3Cl)n2)cc1,14

row,SMILES,% inhibition [%]
1,Cc1ccc(N2CCN(Cc3coc(-c4ccc(OC(F)(F)F)cc4)n3)CC2)cc1C,23
2,Cc1cccc(CNCc2coc(-c3ccc(O)cc3)n2)c1,-10
3,CCC(CC)N/C(=N\O)c1cccnc1Oc1ccc(F)cc1,96
4,CC1CC(C)CN(/C(=N\O)c2ccc(Oc3ccc4ccccc4c3)nc2)C1 (stereo not given),-15
5,CN(/C(=N\O)c1ccnc(Oc2ccc(F)c(F)c2)c1)C1CCCCC1,35
6,N/C(=N\O)c1cccnc1OCc1cccc(F)c1,-4
7,Clc1ccc(-c2nc(CNCCN3CCOCC3)co2)c(Cl)c1,0
8,CC1CCCCN1CCCNCc1coc(-c2ccc(Cl)cc2Cl)n1 (stereo not given),99
9,Cc1ccc(/C(=N/O)NC2CCC2)c(Oc2ccc(Cl)cc2)n1,-9
10,Cc1ccc(N2CCN(Cc3coc(-c4cccc(F)c4)n3)CC2)cc1C,-4
11,CCOc1ccc(Oc2cc(/C(=N/O)NC3CCCC3)ccn2)cc1,53
12,CSc1ccc(Oc2nc(C)ccc2/C(=N/O)NCc2ccc(C)o2)cc1C,12
13,CC(C)CN/C(=N\O)c1cccnc1Oc1ccccc1,17
14,CCCCN(CCC#N)Cc1coc(-c2ccc(C)cc2)n1,-2
15,CCC(C)(C)N/C(=N\O)c1ccc(Oc2ccc(F)cc2)nc1,27
16,CC(C)C(C)NCc1coc(-c2ccc(C(C)(C)C)cc2)n1 (stereo not given),72
17,CSc1ccc(Oc2nc(C)ccc2/C(=N/O)NCC(C)(C)C)cc1,-6
18,CC(C)c1cccc(Oc2cc(/C(=N/O)N3CCN(C)CC3)ccn2)c1,4
19,Cc1ccc(/C(=N/O)NCCN2CCOCC2)c(Oc2ccc3ccccc3c2)n1,15
20,COc1ccc(-c2nc(CNCC3CCCCC3)co2)cc1,10
21,Cc1ccc(-c2nc(Cn3nc(N)cc3C)co2)cc1,99
22,CC(C)COc1ncccc1/C(=N/O)NC1CCC(C)CC1 (stereo not given),83

row,SMILES,% inhibition [%]
1,C=CCN1CCN(/C(=N\O)c2cccnc2OCC(F)(F)F)CC1,7
2,Cc1cc(C)cc(Oc2nc(C)ccc2/C(=N/O)NCC2CCCCC2)c1,14
3,CC1CC(C)CN(/C(=N\O)c2ccc(Oc3cccc4cccnc34)nc2)C1 (stereo not given),-24
4,Cc1cn(Cc2coc(-c3ccc(Cl)cc3Cl)n2)cn1,2
5,c1coc(-c2nc(CN3CCCc4ccccc43)co2)c1,18
6,CC1CCCCN1CCCNCc1coc(-c2ccccc2Br)n1 (stereo not given),20
7,Cc1cc(C)cc(CN/C(=N\O)c2cccnc2OCc2ccccc2F)c1,83
8,Clc1ccccc1-c1nc(CNCCN2CCOCC2)co1,2
9,COCC(C)N/C(=N\O)c1ccc(Oc2cc(Cl)ccc2Cl)nc1 (stereo not given),23
10,COc1ccccc1Oc1ncccc1/C(=N/O)NCc1c(F)cccc1F,28
11,O/N=C(/c1ccc(Oc2cccc3cccnc23)nc1)N1CCC2CCCCC2C1 (stereo not given),58
12,CCOc1ccccc1CN/C(=N\O)c1ccc(C)nc1Oc1ccc(C)cc1C,99
13,COc1ccc(-c2nc(Cn3nc(C)cc3C)co2)cc1,-6
14,Cc1ccc(/C(=N/O)NC2CC2)c(Oc2cccc3cccnc23)n1,29
15,CN(Cc1coc(-c2ccc(C(F)(F)F)cc2)n1)Cc1ccco1,18
16,Cc1ccc(Oc2ncccc2/C(=N/O)NCc2ccncc2)c2c1CCC2,8
17,COc1ccc(CN/C(=N\O)c2cccnc2Oc2cc(Cl)ccc2Cl)cc1,5
18,COc1ccc(-c2nc(CNCCc3ccccc3OC)co2)cc1,-4
19,COc1cccc(OC)c1CNCc1coc(-c2ccc(C)cc2)n1,22
20,Cc1nccn1/C(=N\O)c1cccnc1Oc1ccccc1,10
21,CCC(C)(C)N/C(=N\O)c1ccc(C)nc1Oc1ccc(F)c(F)c1,11
